MEKK2wt PB1 HTS = raises or lowers MEK5 binding to wildtype human MEKK2 PB1 domain; bead flow cytometry, Alexa488-MEK5 binding to MEKK2 WT; actives lie on both sides; Q9Y2U5; 290,000 tested, 1.1% active; binding response (% of control), % at 10 µM; AID 1531; in the data active = binding response below about 67% or above about 130%
MEKK2 mut-MEK5 = signal of MEK5 binding to mutant human MEKK2 PB1 domain; bead flow cytometry, Alexa488-MEK5 binding to MEKK2 mutant; percent response, % at 10 µM; 290,000 tested, 0.35% active; in the data active = percent response above about 24%, passing the limit was not always enough
SKN-1 block = C. elegans SKN-1 inhibition; 360,000 tested, 0.49% active; inhibition, % at 21.8 µM; C. elegans VP596 Pgst-4::GFP/RFP ratio, acrylamide-induced, 24 h;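 active = interference check ratio from 0.5 to 1.5 plus GFP to RFP signal ratio inhibition reaching or exceeding a fixed threshold, cut at about 30% in these data, passing the limit was not always enough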
MEKK3 PB1 HTS = modulators (inhibitors or enhancers) of MEK5 binding to human MEKK3 PB1 domain; Q99759; 290,000 tested, 1.4% active; binding response (% of control), % at 10 µM; bead-based flow cytometry, Alexa488-MEK5 binding to MEKK3; actives lie on both sides; 0 = blocked by unlabeled MEK5, 100 = vehicle; AID 1529;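 active = binding response more than 3 SD above or below the average of its plate-row segment, actives on both sides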;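 also: Alexa488 bead fluorescence after subtracting the streptavidin-only scavenger bead signal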
Target sequence (Q99759 whole entry, looked up, the tested form may be a part): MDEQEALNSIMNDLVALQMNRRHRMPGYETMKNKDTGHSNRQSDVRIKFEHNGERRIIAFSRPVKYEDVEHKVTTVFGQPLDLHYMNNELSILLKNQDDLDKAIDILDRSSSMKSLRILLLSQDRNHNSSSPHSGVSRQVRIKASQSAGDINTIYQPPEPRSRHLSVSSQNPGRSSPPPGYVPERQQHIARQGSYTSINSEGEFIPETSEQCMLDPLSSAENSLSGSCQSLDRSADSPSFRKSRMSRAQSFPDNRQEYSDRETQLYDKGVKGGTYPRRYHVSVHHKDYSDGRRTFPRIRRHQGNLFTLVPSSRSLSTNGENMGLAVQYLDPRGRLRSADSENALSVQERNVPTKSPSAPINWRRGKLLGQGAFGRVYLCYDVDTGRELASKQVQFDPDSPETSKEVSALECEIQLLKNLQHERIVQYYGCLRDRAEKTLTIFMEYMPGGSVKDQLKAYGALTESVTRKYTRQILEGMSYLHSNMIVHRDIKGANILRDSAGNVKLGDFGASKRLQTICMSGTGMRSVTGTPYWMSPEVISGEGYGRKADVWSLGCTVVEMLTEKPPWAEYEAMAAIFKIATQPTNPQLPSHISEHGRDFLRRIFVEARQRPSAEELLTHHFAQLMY
CendR NRP1 mod = NRP-1/CendR interaction modulation | FAM-RPARPAR peptide binding to NRP-1, fluorescence polarization | inhibition, % at 25 µM | 360,000 tested, 0.85% active | AID 602438;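 active = inhibition or corrected inhibition above about 18%, plus a signal ratio from 0.5 to 1.5, limit read from the data, passing the limit was not always enough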
MEKK2wt confirm = raises or lowers MEK5 binding to wildtype human MEKK2, retest; shares compounds with MEKK3 PB1 HTS; bead flow cytometry, Alexa488-MEK5 binding to MEKK2 WT; actives lie on both sides; binding response (% of control), % at 10 µM; 5,900 tested, 2.4% active; AID 1892; in the data active = binding response below about 16% or above about 210%; inactive = in between
MEKK2mut-MEK5 = signal of MEK5 binding to mutant human MEKK2, retest. shares compounds with MEKK3 PB1 HTS. bead flow cytometry, Alexa488-MEK5 binding to MEKK2 mutant. percent response, % at 10 µM. 5,900 tested, 2% active; in the data active = percent response mostly above about 71%, no sharp cut-off; inactive = mostly below about 38%;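 also: higher means compound restores mutant binding toward wildtype level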
MEKK3-MEK5 inh = MEKK3-MEK5 PB1 inhibition, single concentration confirmation; shares compounds with MEKK3 PB1 HTS; bead flow cytometry, Alexa488-MEK5 binding to MEKK3; hits give low values; binding response (% of control), % at 10 µM; 5,900 tested, 1.8% active;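 active = binding response below 72% of control, or above a set upper limit, though filed actives all read lower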;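 also: 100% = DMSO only wells and 0% = binding blocked by excess unlabeled MEK5; lower values mean stronger disruption of MEK5 binding to MEKK3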
Active calls of the source: *; / = no result shown; ! = a repeat was not active; [ ] = dose if it differs, or a comment. Sampled rows, rich in hits. Any-hit rate of the full collection: about 3.2%.

SMILES	MEKK2wt PB1 HTS	MEKK2 mut-MEK5	SKN-1 block	MEKK3 PB1 HTS	CendR NRP1 mod	MEKK2wt confirm	MEKK2mut-MEK5	MEKK3-MEK5 inh
O=c1c2ccccc2c(C=Nc2ccc(Cl)cn2)c(O)n1-c1cc(Cl)ccc1N1CCOCC1	2.0*[inhibitor]	-46	-5	2.0*[inhibitor]	2	84	-5	97
O=C(O)CC1Sc2nnc(COc3ccc(Cl)cc3)n2N=C1c1ccccc1 (stereo not drawn)	101	1	14	104	10	/	/	/
C=CCc1cccc2cc(C(=O)Nc3ccc(F)cc3)c(=O)oc12	108	3	-3	107	-3	/	/	/
CN(C(=O)NC(=O)C1=C(N2CCOCC2)/C(=C/c2ccccc2)CC1)S(C)(=O)=O	-2.0*[inhibitor]	-28	6	2.0*[inhibitor]	-28	107	9	102
CC1=CC(C)(C)N(C(=O)c2ccccc2)c2ccccc21	97	-1	-8	103	-1	/	/	/
Cc1ccc(Nc2nc(N)c3ccccc3n2)cc1C	138*	17	4	107	10	138	22	107
COc1ccc(-c2cc3ccccc3n2CC(O)Cn2nc(C)cc2C)cc1 (stereo not drawn)	107	6	19	107	2	/	/	/
COc1ccc(/C=N\NC(=O)CCc2c(C)n[nH]c2C)c(OC)c1OC	109	2	3	134*	0	111	3	100
Cc1cc2ccccc2n1CCNC(=O)C1CCCCC1	106	8	59	103	0	/	/	/
Cc1ccc(C(C)C)c(OCCNCCc2ccccc2)c1	160*	9	9	112	9	98	-4	99
CCOP(=O)(OCC)c1nc(-c2ccc(Cl)cc2Cl)oc1N1CCCCC1	49	-15	10	39*[inhibitor]	2	99	-3	103
NS(=O)(=O)c1ccc(NNC(=O)c2ccccc2)cc1	98	0	23	101	-5	/	/	/
COc1ccccc1N1CCN(CC(O)COc2cccc3ccccc23)CC1 (stereo not drawn)	95	1	-9	75*![inhibitor]	-3	119	14	106
O=C(N/N=C/c1cccnc1)c1cccs1	121	28	3	130*	4	94	1	104
CC(C)(C)C(=O)Nc1ccc(S(=O)(=O)c2ccc(NC(=O)C(C)(C)C)cc2)cc1	103	5	13	105	1	/	/	/
FC(F)(F)c1nc(-c2ccncc2)ncc1-c1nnnn1-c1ccccc1	93	-2	12	97	4	/	/	/
CCOC(=O)c1cnc2c(ccc3ccccc32)c1NCCCN(C)C	151*	9	16	111	-1	129	16	102
COc1ccc(OCC(=O)N2CCN(S(=O)(=O)c3ccc4c(c3)OCCO4)CC2)cc1	/	/	5	/	13	/	/	/
COc1nc(Nc2ccccc2F)nc(OC)n1	102	25*	8	102	16	105	1	101
O=C1CCC([N+](=O)[O-])C(c2cc3c(cc2Br)OCO3)N1 (stereo not drawn)	108	2	5	156*	3	124	8	113
Cc1ccc(C)c2[nH]c(=O)c(CN(CCN3CCCC3)C(=O)Nc3cccc(Cl)c3)cc12	153*	41*	0	110	0	154	35	103
COc1cc(/C=C/C(=O)Nc2ccc(C(C)=O)cc2)cc(OC)c1OC	92	-1	3	88	8	/	/	/
CN(C)CCNC(=O)c1cc2c(s1)-c1ccc(Cl)cc1SC2	181*	40*	26	110	-7	152	27	106
O=C(O)C(Oc1ccc2c(c1)oc(=O)c1ccccc12)c1ccccc1 (stereo not drawn)	95	7	-5	102	1	/	/	/
Cc1ccc(NC(=O)N(Cc2cccs2)Cc2cc3cc4c(cc3[nH]c2=O)OCO4)cc1	104	0	/	130*	/	91	-8	96
SMILES	MEKK2wt PB1 HTS	MEKK2 mut-MEK5	SKN-1 block	MEKK3 PB1 HTS	CendR NRP1 mod	MEKK2wt confirm	MEKK2mut-MEK5	MEKK3-MEK5 inh
CCOC(=O)c1c(C)cc2c(CO)n[nH]c(=O)c2c1C	/	/	13	/	4	/	/	/
Cc1ccccc1C(=O)NC=C1C(=O)OC(C)(C)OC1=O	101	-1	-8	98	-19	/	/	/
O=C1Nc2ccccc2Nc2ccc([N+](=O)[O-])cc21	104	1	24	105	7	/	/	/
Cc1cc(C)c(NN=c2c(=O)c3ccccc3c2=O)c(C)c1	/	/	9	/	2	/	/	/
CCOC(=O)/C(=N/Nc1ccc(Cl)cc1)Sc1nnnn1-c1ccc(C)cc1	102	-1	1	100	-20	/	/	/
COc1cc(CN2CCN(c3ccccc3C)CC2)cc([N+](=O)[O-])c1O	49*[inhibitor]	-16	9	62*[inhibitor]	-4	101	2	100
Cc1nn(CC(=O)NCC(C)c2ccccc2)c(=O)c2cccn12 (stereo not drawn)	100	3	9	101	13	/	/	/
O=C(NCc1csc2ccccc12)Nc1cc(Cl)cc(Cl)c1	138*	29	11	123	7	106	-4	98
Cc1cc(C)nc(NNC(=O)c2ccccc2O)n1	111	1	-11	129*	0	104	3	103
O=C(NC1CCN(Cc2ccccc2)CC1)C1CCN(c2nnc(-n3cccc3)s2)CC1	203*	50*	-10	112	2	183	65	111
COc1cc(-c2n[nH]c(=S)n2-c2cc(C(F)(F)F)ccc2Cl)cc(OC)c1OC	108	0	0	144*	15	100	-3	103
Cc1ccc(NC(=O)CN(C)S(=O)(=O)c2cccc3cccnc23)c(C)c1	109	27	-2	134*	-1	110	9	107
Cc1ccc(C(C)(C)C)c(OCCOCCN2CCCC2)c1	108	-1	8	98	5	/	/	/
OCc1cc(C(O)CNCCCCCCOCCCCc2ccccc2)ccc1O (stereo not drawn)	144*!	9	4	112	1	120	2	103

Source: PubChem BioAssay (several laboratories)
